PubChem BioAssay (Tox21)
Results filed as inconclusive are left out. A call without a number means that no potency is given here. Active and inactive are the calls of the source. Unless noted, calls come from the whole dose curve; as a rule, active = well fitted curve in the direction sought with a large enough effect in the repeat runs; inconclusive = weak or mixed curves; inactive = no such curve, though single readings can be large; an effect the other way counts as inactive or inconclusive.

What was measured:
[1] = qHTS assay for small molecule agonists of the p53 signaling pathway (AID 651631; calls by dose curve; note: nearly all actives have a fitted effect of over 15% in size; note: potency is the fitted concentration of half-maximal effect)
Method in brief: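 Stably transfected HCT-116 cells (beta-lactamase behind p53 response elements) get compounds after a 5 h settling period; 16 h later at 37 °C, FRET substrate is loaded and fluorescence read after 2 h.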

[2] = qHTS assay to test for compound auto fluorescence at 590 nm (red) in HepG2 cells (AID 720674)
Method in brief: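 We screened compounds on adherent HepG2 cells, incubating them for an hour at 37 C in 5% CO2 before reading emission at 590 nm under 540 nm excitation; values reflect equivalence to Rose Bengal sodium fluorescence.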

[3] = qHTS assay to test for compound auto fluorescence at 535 nm (green) in HepG2 cells (AID 720675)
[4] = qHTS assay to test for compound auto fluorescence at 460 nm (blue) in HEK293 cells (AID 720678)
Method in brief: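 Auto fluorescence in the blue band was quantified as triamterene equivalency. HEK293 cells were seeded at 2,000/well, dosed after a 4-5 hr attachment, and kept overnight at 37C before the 405/460 nm reading.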

[5] = qHTS assay to test for compound auto fluorescence at 590 nm (red) in HEK293 cells (AID 720679)
Method in brief: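 Autofluorescence equivalency to Rose Bengal sodium, 540/590nm, in HEK293 cells exposed overnight to 23 nL compound per well.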

[6] = qHTS assay to test for compound auto fluorescence at 535 nm (green) in HEK293 cells (AID 720680)
[7] = qHTS assay to test for compound auto fluorescence at 460 nm (blue) in HEK293 cell free culture (AID 720681)
Method in brief: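 Blue fluorescence (Ex 405/Em 460 nm, triamterene-equivalent) was read immediately after pin transfer of compound or DMSO into medium (DMEM, 10% FBS) without cells.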

[8] = qHTS assay to test for compound auto fluorescence at 535 nm (green) in HEK293 cell free culture (AID 720682)
Method in brief: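 Using fluorescein as calibrant, autofluorescence was quantified at 485/535 nm in cell-free DMEM containing 10% FBS after pintool addition of compound or vehicle.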

[9] = qHTS assay to test for compound auto fluorescence at 590 nm (red) in HEK293 cell free culture (AID 720683)
Method in brief: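 Red-channel autofluorescence of compounds in culture medium (DMEM, 10% FBS), no cells, measured at 540/590 nm. Rose Bengal sodium is the reference fluorophore for equivalence.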

[10] = qHTS assay to test for compound auto fluorescence at 590 nm (red) in HepG2 cell free culture (AID 720684)
Method in brief: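 Plate contents were MEM with 10% FBS plus test compound or DMSO, no cells. Fluorescence was recorded with 540 nm excitation and 590 nm emission.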

[11] = qHTS assay to test for compound auto fluorescence at 460 nm (blue) in HepG2 cell free culture (AID 720685)
Method in brief: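 Compound (23 nL) or DMSO pinned into cell-free MEM with 10% FBS; blue fluorescence read at 405/460 nm excitation/emission, expressed as auto-fluorescence equivalency to triamterene.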

[12] = qHTS assay to test for compound auto fluorescence at 535 nm (green) in HepG2 cell free culture (AID 720686)
[13] = qHTS assay to test for compound auto fluorescence at 460 nm (blue) in HepG2 cells (AID 720687)
Method in brief: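 Blue-channel autofluorescence (Ex/Em 405/460 nm, triamterene-equivalent) was measured after 1 hr compound exposure at 37 C, 5% CO2. Cells were HepG2, plated overnight at 37 C in MEM plus 10% FBS.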

[14] = biological target: Glucocorticoid receptor (Homo sapiens) (UniProt P04150); test: qHTS assay to identify small molecule agonists of the glucocorticoid receptor (GR) signaling pathway (AID 720691; active = well fitted activation curve with a large enough effect in the signal ratio in the repeat runs, not every such curve was filed as active; the % refers to the signal ratio; note: potency is the fitted concentration of half-maximal effect); details: GR-bla HeLa, beta-lactamase reporter ratio, 18 h; activation: at 62.4 µM (top of the series)
Glucocorticoid receptor (Homo sapiens), sequence (P04150 whole entry, looked up): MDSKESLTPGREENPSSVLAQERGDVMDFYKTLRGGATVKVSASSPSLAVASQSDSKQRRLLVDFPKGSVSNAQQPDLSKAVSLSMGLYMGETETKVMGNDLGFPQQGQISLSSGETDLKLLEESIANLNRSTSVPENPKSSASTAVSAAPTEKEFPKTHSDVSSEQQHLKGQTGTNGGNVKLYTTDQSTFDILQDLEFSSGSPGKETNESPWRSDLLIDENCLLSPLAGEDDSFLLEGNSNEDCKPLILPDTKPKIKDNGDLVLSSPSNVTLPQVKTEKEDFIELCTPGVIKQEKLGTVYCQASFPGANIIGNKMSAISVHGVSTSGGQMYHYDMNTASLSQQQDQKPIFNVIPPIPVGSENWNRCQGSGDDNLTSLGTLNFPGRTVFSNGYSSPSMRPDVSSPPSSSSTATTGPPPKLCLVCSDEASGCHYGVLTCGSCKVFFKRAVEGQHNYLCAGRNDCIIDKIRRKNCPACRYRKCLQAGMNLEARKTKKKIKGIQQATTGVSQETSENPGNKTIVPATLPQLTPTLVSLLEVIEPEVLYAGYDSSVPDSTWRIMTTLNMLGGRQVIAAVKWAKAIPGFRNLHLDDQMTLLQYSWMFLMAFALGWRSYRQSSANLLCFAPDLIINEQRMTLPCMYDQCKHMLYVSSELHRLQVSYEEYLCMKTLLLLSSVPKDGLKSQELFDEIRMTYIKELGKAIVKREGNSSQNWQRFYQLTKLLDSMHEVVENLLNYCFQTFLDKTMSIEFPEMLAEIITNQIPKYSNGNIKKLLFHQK
Method in brief: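 Agonist mode in a HeLa line carrying a GRE-controlled beta-lactamase reporter. Compounds act for 18 h at 37 C before a 2 h room-temperature FRET substrate step and fluorescence reading.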

[15] = biological target: Glucocorticoid receptor (Homo sapiens) (UniProt P04150); test: qHTS assay to identify small molecule antagonists of the glucocorticoid receptor (GR) signaling pathway (AID 720692; active = well fitted inhibition curve with a large enough effect in the signal ratio in the repeat runs, not every such curve was filed as active; the % refers to the signal ratio; note: potency is the fitted concentration of half-maximal effect)
Method in brief: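 Cells plated, rested 4 h at 37 C/5% CO2; compounds in DMSO pin-transferred; dexamethasone added to 5 nM final; 18 h at 37 C; B/G FRET substrate added, 2 h room temperature; fluorescence measured.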

[16] = qHTS assay for small molecules that induce genotoxicity in human embryonic kidney cells expressing luciferase-tagged ATAD5 (AID 651632); note: nearly all actives have a fitted effect of over 15% in size; note: potency is the fitted concentration of half-maximal effect
Method in brief: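 Increased luciferase signal from ATAD5-tagged reporter cells indicates DNA-damage-driven ATAD5 induction. HEK293T cells are treated for 16 hr at 37C before detection with Amplite.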

[17] = qHTS assay for small molecule agonists of the p53 signaling pathway - cell viability (AID 651633; calls by dose curve;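 note: p53RE-bla HCT reporter cells with a stable beta-lactamase p53 reporter; nearly all actives have a fitted effect of over 30% in size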)
Method in brief: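 Viability counter-read: CellTiter-Glo luminescence (30 min, room temperature) in the same p53RE-bla plates. These plates had been exposed to compounds for 16 h at 37 C.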

[18] = qHTS assay for small molecules that induce genotoxicity in human embryonic kidney cells expressing luciferase-tagged ATAD5 - cell viability (AID 651634; calls by dose curve; note: nearly all actives have a fitted effect of over 25% in size; note: potency is the fitted concentration of half-maximal effect)
Method in brief: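 Cytotoxicity counterscreen in HEK293T cells bearing an ATAD5-luciferase reporter: live-cell protease activity measured by CellTiter-Fluor fluorescence after 15.5 hr compound exposure.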

[19] = qHTS assay for small molecule disruptors of the mitochondrial membrane potential - cell viability (AID 720634; calls by dose curve; note: nearly all actives have a fitted effect of over 20% in size; note: potency is the fitted concentration of half-maximal effect)
Method in brief: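 After overnight attachment at 37 C, HepG2 cells received compound or DMSO vehicle for 1 hr. Viability is then taken from ATP-driven luminescence following a 30 min room-temperature CellTiter-Glo step.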

[20] = qHTS assay for small molecule disruptors of the mitochondrial membrane potential (AID 720635); note: potency is the fitted concentration of half-maximal effect
Method in brief: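 Mitochondrial membrane potential tracked with Mito-MPS dye, red aggregates (ex 540/em 590 nm) against green monomers (ex 490/em 535 nm). Compound treatment 1 hr at 37C, dye 30 min in HepG2.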

Compound	Potency [1]	Potency [2]	Potency [3]	Potency [4]	Potency [5]	Potency [6]	Potency [7]	Potency [8]	Potency [9]	Potency [10]	outcome [11]	Potency [12]	outcome [13]	Potency [14]	Potency [15]	Potency [16]	Potency [17]	Potency [18]	Potency [19]	Potency [20]
CC1=C(/C=C/C(C)=C/C=C/C(C)=C/C=C/C=C(C)/C=C/C=C(C)/C=C/C2=C(C)C[C@@H](O)CC2(C)C)C(C)(C)C[C@H](O)C1	29.8 µM (active)	inactive	inactive	inactive	inactive	inactive	inactive	inactive	inactive	inactive	inactive	inactive	inactive	inactive	23.9 µM (active)	–	–	–	–	–
O=C(O)CO.[NH2-].[NH2-].[Pt+2]	–	inactive	inactive	inactive	inactive	inactive	inactive	inactive	inactive	inactive	inactive	inactive	inactive	–	–	inactive	inactive	inactive	inactive	inactive
CC(C)C[C@H](NC(=O)[C@@H](Cc1c[nH]c2ccccc12)NC(=O)[C@H](Cc1ccc(O)cc1)NC(=O)[C@H](CO)NC(=O)[C@H](Cc1c[nH]c2ccccc12)NC(=O)[C@H](Cc1cnc[nH]1)NC(=O)[C@@H]1CCC(=O)N1)C(=O)N[C@@H](CCCN=C(N)N)C(=O)N1CCC[C@@H]1C(=O)NCC(N)=O	inactive	inactive	inactive	inactive	inactive	inactive	inactive	inactive	inactive	inactive	inactive	inactive	inactive	inactive	inactive	–	inactive	inactive	inactive	–
COC(=O)CCC[N+](C)(C)C	–	inactive	inactive	inactive	inactive	inactive	inactive	inactive	inactive	inactive	inactive	inactive	inactive	–	–	inactive	inactive	inactive	inactive	inactive
O=C(Nc1ccc(O)cc1)c1ccccc1O	inactive	inactive	inactive	inactive	inactive	inactive	inactive	inactive	inactive	inactive	inactive	inactive	inactive	inactive	inactive	–	inactive	inactive	–	5.96 µM (active)
Cc1c(Cl)cccc1Nc1ncccc1C(=O)O	–	inactive	inactive	inactive	inactive	inactive	inactive	inactive	inactive	inactive	inactive	inactive	inactive	–	–	inactive	inactive	inactive	inactive	13.3 µM (active)
CC(=O)Oc1c(C)cc(OCC(O)CNC(C)C)c(C)c1C (stereo not given)	inactive	inactive	inactive	inactive	inactive	inactive	inactive	inactive	inactive	inactive	inactive	inactive	inactive	21.3 µM (active)	inactive	–	–	inactive	inactive	inactive
Nc1ncnc(Nc2ccc(Cl)cc2)n1	inactive	inactive	inactive	inactive	inactive	inactive	inactive	inactive	inactive	inactive	inactive	inactive	inactive	–	inactive	–	inactive	inactive	–	–
CCCCCCCCCCCCCCCCSCC(COC)COP(=O)([O-])OCC[N+](C)(C)C (stereo not given)	inactive	inactive	inactive	–	inactive	inactive	inactive	inactive	inactive	inactive	inactive	inactive	inactive	inactive	23.9 µM (active)	–	inactive	inactive	inactive	–
CC(C)C(=O)OCC(=O)[C@@]12O[C@H](C3CCCCC3)O[C@@H]1C[C@H]1[C@@H]3CCC4=CC(=O)C=C[C@]4(C)[C@H]3[C@@H](O)C[C@@]12C	–	inactive	inactive	inactive	inactive	inactive	inactive	inactive	inactive	inactive	inactive	inactive	inactive	–	–	inactive	inactive	inactive	inactive	7.84 µM (active)
CCOc1ccc(N=Nc2ccc(N)cc2N)cc1	–	inactive	inactive	inactive	inactive	inactive	inactive	inactive	inactive	inactive	inactive	inactive	inactive	–	–	0.168 µM (active)	inactive	2.37 µM (active)	11.9 µM (active)	1.68 µM (active)
CO[C@H]1C=CO[C@@]2(C)Oc3c(C)c(O)c4c(O)c(c5c(nc6cc(C)ccn65)c4c3C2=O)NC(=O)/C(C)=C\C=C[C@H](C)[C@H](O)[C@@H](C)[C@@H](O)[C@@H](C)[C@H](OC(C)=O)[C@@H]1C	inactive	inactive	inactive	inactive	inactive	inactive	inactive	inactive	inactive	inactive	inactive	inactive	inactive	–	–	–	inactive	–	inactive	–
Nc1ncnc2c1ncn2CCOCP(=O)(O)O	–	inactive	inactive	inactive	inactive	inactive	inactive	inactive	inactive	inactive	inactive	inactive	inactive	inactive	–	inactive	inactive	inactive	inactive	inactive
